The panel holds about 83,000 compounds, 20% with a hit somewhere; the sample as a whole holds those more often.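 Activity criterion: percent growth below 10, measured after cells in 96-well plates were exposed to a single compound concentration for 48 hours.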 Calls of active or inactive are those of the source.
What was measured:
Assay in all cases: NCI-60 one-dose screen, 48 h (100 = growth as untreated, 0 = no growth, -100 = all killed)
Details in all cases: 10 µM unless noted
HCT-15 colon = test system: HCT-15 colon
HT29 colon = test system: HT29 colon
SNB-75 CNS = test system: SNB-75 CNS
SNB-19 CNS = test system: SNB-19 CNS
U251 CNS = test system: U251 CNS
PC-3 prostate = test system: PC-3 prostate
SK-MEL-5 melanoma = test system: SK-MEL-5 melanoma
UACC-62 melanoma = test system: UACC-62 melanoma
LOX IMVI melanoma = test system: LOX IMVI melanoma
SK-MEL-28 melanoma = test system: SK-MEL-28 melanoma
SK-MEL-2 melanoma = test system: SK-MEL-2 melanoma
EKVX NSCLC = test system: EKVX NSCLC
SN12C renal = test system: SN12C renal
UO-31 renal = test system: UO-31 renal
TK-10 renal = test system: TK-10 renal
ACHN renal = test system: ACHN renal
CAKI-1 renal = test system: CAKI-1 renal
CCRF-CEM leukemia = test system: CCRF-CEM leukemia
MOLT-4 leukemia = test system: MOLT-4 leukemia
A498 renal = test system: A498 renal

Measured: growth

CCOC(=O)/C(C#N)=C1/NNC(=Nc2cccnc2)S1
inactive: HCT-15 colon 101% | HT29 colon 98.3% | SNB-75 CNS 92% | SNB-19 CNS 95.9% | U251 CNS 94.1% | PC-3 prostate 88.6% | SK-MEL-5 melanoma 98.6% | UACC-62 melanoma 95.5% | LOX IMVI melanoma 95.7% | SK-MEL-28 melanoma 105% | SK-MEL-2 melanoma 107% | EKVX NSCLC 98.7% | SN12C renal 98.6% | UO-31 renal 92.1% | TK-10 renal 102% | ACHN renal 100% | CAKI-1 renal 97.1% | CCRF-CEM leukemia 106% | MOLT-4 leukemia 106%

COc1ccc(/C=N/NC(=O)c2cnn3c2NC(c2ccccc2)C3)cc1OC (centres undefined)
inactive: HCT-15 colon 41.8% | HT29 colon 14% | SNB-75 CNS 51.6% | SNB-19 CNS 62.6% | U251 CNS 54.4% | PC-3 prostate 56.9% | SK-MEL-5 melanoma 66.7% | UACC-62 melanoma 47.7% | LOX IMVI melanoma 56.5% | SK-MEL-28 melanoma 78% | SK-MEL-2 melanoma 41.9% | EKVX NSCLC 87.2% | SN12C renal 81.8% | UO-31 renal 78.9% | TK-10 renal 75.6% | ACHN renal 82.6% | CAKI-1 renal 56.1% | CCRF-CEM leukemia 66.7% | MOLT-4 leukemia 50.3%

Cn1ccnc1C(=O)/C=C/c1ccc(CC(=O)Nc2ccc(F)cc2)cc1
active: HT29 colon -26% | SNB-75 CNS -7.25% | U251 CNS 9.49% | CCRF-CEM leukemia 6.85%
inactive: HCT-15 colon 14.1% | SNB-19 CNS 19% | PC-3 prostate 36.1% | SK-MEL-5 melanoma 34% | UACC-62 melanoma 54.3% | LOX IMVI melanoma 15.2% | SK-MEL-28 melanoma 85.9% | SK-MEL-2 melanoma 102% | EKVX NSCLC 57.9% | SN12C renal 23.9% | UO-31 renal 37.2% | TK-10 renal 71.9% | ACHN renal 69.3% | CAKI-1 renal 38.1% | MOLT-4 leukemia 20.6%

CC1=CCC(OC(=O)C(C)(O)CCC(O)(C(=O)OC2(C)C=CC(O)(C(C)C)CC2)C(C)C)(C(C)C)CC1 (centres undefined)
inactive: HCT-15 colon 103% | HT29 colon 104% | SNB-75 CNS 92.5% | SNB-19 CNS 102% | U251 CNS 98.3% | PC-3 prostate 113% | SK-MEL-5 melanoma 101% | UACC-62 melanoma 98.1% | LOX IMVI melanoma 101% | SK-MEL-28 melanoma 114% | SK-MEL-2 melanoma 108% | EKVX NSCLC 99% | SN12C renal 98.9% | UO-31 renal 88.6% | TK-10 renal 95.6% | ACHN renal 111% | CAKI-1 renal 95% | CCRF-CEM leukemia 102% | MOLT-4 leukemia 109%

CC(Sc1nc2sc3c(c2c(=O)n1-c1ccc(Cl)cc1)CCCC3)C(=O)Nc1nc(-c2ccc(Br)cc2)cs1 (centres undefined)
inactive: HCT-15 colon 95.4% | HT29 colon 94.7% | SNB-75 CNS 95.9% | SNB-19 CNS 96.6% | U251 CNS 97.2% | PC-3 prostate 95.6% | SK-MEL-5 melanoma 97.4% | UACC-62 melanoma 88.9% | LOX IMVI melanoma 96.3% | SK-MEL-28 melanoma 105% | SK-MEL-2 melanoma 101% | EKVX NSCLC 90.1% | SN12C renal 96.8% | UO-31 renal 81.5% | TK-10 renal 99.5% | ACHN renal 106% | CAKI-1 renal 94.4% | CCRF-CEM leukemia 105% | MOLT-4 leukemia 94.1%

Cc1cc(C)c(S(=O)(=O)Oc2ccccc2[N+](=O)[O-])c(C)c1
active: HT29 colon 3.94% | SNB-75 CNS -18.4% | SK-MEL-5 melanoma 6.18% | SK-MEL-2 melanoma 7.67%
inactive: HCT-15 colon 15.8% | SNB-19 CNS 33.1% | U251 CNS 29.7% | PC-3 prostate 20.7% | UACC-62 melanoma 24.5% | LOX IMVI melanoma 43.4% | SK-MEL-28 melanoma 50.6% | EKVX NSCLC 48.2% | SN12C renal 35.6% | UO-31 renal 22.8% | TK-10 renal 33.9% | ACHN renal 37.4% | CAKI-1 renal 24% | CCRF-CEM leukemia 20.6% | MOLT-4 leukemia 34.6%

COc1cc2nc(-c3ccc(Cl)cc3)cc(OCCCN3CCCC3)c2cc1OC
active: SNB-75 CNS 8.25% | SK-MEL-5 melanoma -8.4% | UACC-62 melanoma -66.1% | LOX IMVI melanoma -32.7% | CAKI-1 renal 3.85%
inactive: HCT-15 colon 20.4% | HT29 colon 23.8% | SNB-19 CNS 67.9% | U251 CNS 54.4% | PC-3 prostate 41.9% | SK-MEL-28 melanoma 63.7% | SK-MEL-2 melanoma 71.1% | EKVX NSCLC 65.8% | SN12C renal 37.9% | UO-31 renal 42.3% | TK-10 renal 101% | ACHN renal 35.5% | CCRF-CEM leukemia 44.6% | MOLT-4 leukemia 40.4%

CCC(=O)Oc1ccc(/C(=C(\C)c2ccccc2)c2ccc(OCCN3CCCCC3)cc2)cc1
inactive: HCT-15 colon 58.6% | SNB-75 CNS 96.5% | SNB-19 CNS 85% | U251 CNS 68.4% | PC-3 prostate 72.8% | SK-MEL-5 melanoma 82.5% | UACC-62 melanoma 88.5% | LOX IMVI melanoma 81% | SK-MEL-28 melanoma 71.2% | SK-MEL-2 melanoma 92.1% | EKVX NSCLC 87.1% | SN12C renal 79.7% | UO-31 renal 64.3% | TK-10 renal 84.2% | ACHN renal 102% | CAKI-1 renal 87.8% | CCRF-CEM leukemia 84.9% | MOLT-4 leukemia 60.8%
active: HT29 colon 8.78%

CCCC/C=N/NC(=S)NCc1ccccc1
inactive: HCT-15 colon 95.8% | HT29 colon 101% | SNB-75 CNS 86% | SNB-19 CNS 95.9% | U251 CNS 97.1% | PC-3 prostate 86.1% | SK-MEL-5 melanoma 97.1% | UACC-62 melanoma 93.8% | LOX IMVI melanoma 97.3% | SK-MEL-28 melanoma 98.2% | SK-MEL-2 melanoma 106% | EKVX NSCLC 101% | SN12C renal 96.1% | UO-31 renal 93.3% | TK-10 renal 103% | ACHN renal 99.4% | CAKI-1 renal 100% | CCRF-CEM leukemia 99.1% | MOLT-4 leukemia 95%

C=C1C(=O)O[C@H]2[C@H]1CC/C(CNC(=O)/C=C/c1cccc(OC)c1)=C\CC[C@@]1(C)O[C@@H]21
active: HCT-15 colon -44.7% | HT29 colon -36.7% | UACC-62 melanoma -26.6% | LOX IMVI melanoma 0.442% | SK-MEL-28 melanoma -48.7% | EKVX NSCLC -20.2% | SN12C renal 6.02% | UO-31 renal -94.6% | TK-10 renal -37.7% | ACHN renal -79.7% | CAKI-1 renal -71.9% | CCRF-CEM leukemia 1.02% | MOLT-4 leukemia -3.23%
inactive: SNB-75 CNS 90.1% | SNB-19 CNS 55.5% | U251 CNS 47.3% | PC-3 prostate 36% | SK-MEL-5 melanoma 67.8% | SK-MEL-2 melanoma 55.6%

COc1ccc(NC(=O)c2cc(NCc3cc(O)ccc3O)ccc2O)cc1
inactive: HCT-15 colon 97% | HT29 colon 89.7% | SNB-75 CNS 101% | SNB-19 CNS 90% | U251 CNS 91.1% | PC-3 prostate 64.1% | SK-MEL-5 melanoma 92.6% | UACC-62 melanoma 94.6% | LOX IMVI melanoma 94.3% | SK-MEL-28 melanoma 98.5% | SK-MEL-2 melanoma 89.3% | EKVX NSCLC 100% | SN12C renal 85.8% | UO-31 renal 65.8% | TK-10 renal 118% | ACHN renal 97.4% | CAKI-1 renal 107% | CCRF-CEM leukemia 28.5% | MOLT-4 leukemia 65.2%

CCCCNC(=O)Oc1ccc(/C(=C(\C)c2ccccc2)c2ccc(OCCN3CCCCC3)cc2)cc1
inactive: SNB-75 CNS 84.6% | SNB-19 CNS 71.5% | U251 CNS 50.7% | PC-3 prostate 55.3% | SK-MEL-5 melanoma 68.9% | UACC-62 melanoma 41.8% | LOX IMVI melanoma 62% | SK-MEL-28 melanoma 46.7% | SK-MEL-2 melanoma 72.7% | EKVX NSCLC 76.2% | SN12C renal 70.7% | UO-31 renal 40.4% | TK-10 renal 85.3% | ACHN renal 90.1% | CAKI-1 renal 46.9% | CCRF-CEM leukemia 66.3% | MOLT-4 leukemia 53.8%
active: HCT-15 colon 9.66% | HT29 colon 0.947%

CC1=C(C(=O)/C=C/c2c[nH]c3ccccc23)C(c2ccccc2)NC(=S)N1 (centres undefined)
inactive: HCT-15 colon 101% | HT29 colon 106% | SNB-75 CNS 65.5% | SNB-19 CNS 91.7% | U251 CNS 101% | PC-3 prostate 95.1% | SK-MEL-5 melanoma 98.3% | UACC-62 melanoma 83.6% | LOX IMVI melanoma 94.3% | SK-MEL-28 melanoma 104% | SK-MEL-2 melanoma 99.2% | EKVX NSCLC 85.1% | SN12C renal 91.6% | UO-31 renal 63.9% | TK-10 renal 135% | ACHN renal 93.5% | CAKI-1 renal 77.8% | CCRF-CEM leukemia 103% | MOLT-4 leukemia 101%

Cc1ccc(S(=O)(=O)Nn2c3c(cc(-c4nc5ccccc5s4)c2=O)CCCCCC3)cc1
inactive: HCT-15 colon 97% | HT29 colon 112% | SNB-75 CNS 91.9% | SNB-19 CNS 99.2% | U251 CNS 99.9% | PC-3 prostate 99.7% | SK-MEL-5 melanoma 96.2% | UACC-62 melanoma 84.4% | LOX IMVI melanoma 95.9% | SK-MEL-28 melanoma 110% | SK-MEL-2 melanoma 99.2% | EKVX NSCLC 92.5% | SN12C renal 95.9% | UO-31 renal 78.9% | TK-10 renal 111% | ACHN renal 97.5% | CAKI-1 renal 86.6% | CCRF-CEM leukemia 105% | MOLT-4 leukemia 100%

COc1ccc(-c2nc(S(=O)(=O)c3ccccc3)c(S(=O)CC(=O)N3CCC(C)CC3)o2)cc1 (centres undefined)
active: HCT-15 colon -48.5% | LOX IMVI melanoma -4.12% | SN12C renal -33.3% | UO-31 renal -65.9% | ACHN renal -29.8% | CCRF-CEM leukemia 1.85%
inactive: HT29 colon 11% | SNB-75 CNS 72% | SNB-19 CNS 57.6% | U251 CNS 66.2% | PC-3 prostate 40.9% | SK-MEL-5 melanoma 72.8% | UACC-62 melanoma 17.9% | SK-MEL-28 melanoma 19.2% | SK-MEL-2 melanoma 67.9% | EKVX NSCLC 65.7% | CAKI-1 renal 34.5% | A498 renal 83.8%

From PubChem BioAssay (NCI)
